From PubChem BioAssay (NCI)
The panel holds about 79,000 compounds, 15% with a hit somewhere; the sample as a whole holds those more often. A number with no mark means an inactive call. Active and inactive are the calls of the source. Rule as the data show it: active = growth inhibition above about 70%; inactive = the rest.

Key:
[1] = NCI Yeast Anticancer Drug Screen. Data for the rad52 strain (AID 147);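 also: 0% = growth of vehicle-treated control cultures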; details: S. cerevisiae rad52 mutant growth inhibition, stronger effect = higher value
Outline: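 Vehicle-treated cultures served as the reference for growth inhibition of compound-exposed yeast bearing a DNA repair mutation.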

[2] = NCI Yeast Anticancer Drug Screen. Data for the wt1 strain (AID 149);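 also: 0% = growth of vehicle-treated wt1 cultures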; details: S. cerevisiae wt1 strain (SPY 50644) growth inhibition, stronger effect = higher value
Outline: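 Measured: growth of wt1 yeast under compound versus vehicle treatment, reported as inhibition.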

[3] = NCI Yeast Anticancer Drug Screen. Data for the rad50EPP+ strain (AID 151);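 also: 0% = growth of vehicle-treated control cultures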; details: S. cerevisiae rad50 mutant strain, stronger effect = higher value
Outline: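 In this screen, rad50EPP+ yeast were exposed to compounds. Growth inhibition was scored against vehicle-treated controls.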

[4] = NCI Yeast Anticancer Drug Screen. Data for the rad50 strain (AID 155);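 also: 0% = growth of vehicle-only cultures of the same strain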; details: S. cerevisiae rad50 strain growth inhibition, stronger effect = higher value
Outline: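 Growth of the mutant yeast was measured after compound exposure and referenced to vehicle-treated cultures.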

[5] = NCI Yeast Anticancer Drug Screen. Data for the mec2-1 strain (AID 157); details: S. cerevisiae mec2-1 strain, stronger effect = higher value
Outline: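 Vehicle-treated cultures served as reference for growth inhibition of compound-exposed mec2-1 yeast.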

[6] = NCI Yeast Anticancer Drug Screen. Data for the rad14 strain (AID 159);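 also: 0% = growth of vehicle-treated control cultures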; details: S. cerevisiae rad14 strain growth inhibition, stronger effect = higher value
Outline: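 Here, inhibition of yeast growth was measured after compound exposure, using a strain with a genetic defect in DNA damage repair and vehicle-treated cultures as the reference.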

[7] = NCI Yeast Anticancer Drug Screen. Data for the sgs1 mgt1 strain (AID 161);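 also: 0% = growth of cultures given vehicle only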; details: S. cerevisiae sgs1 mgt1 strain, stronger effect = higher value
Outline: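 Mutant yeast exposed to compound; growth scored against vehicle-only wells.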

[8] = NCI Yeast Anticancer Drug Screen. Data for the CLN2oe strain (AID 163);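 also: 0% = growth of vehicle-only control cultures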; details: S. cerevisiae CLN2oe strain, stronger effect = higher value
Outline: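 Inhibition relative to vehicle-treated yeast is reported. Cells: strain with genetic alteration in cell-cycle control, grown with compound.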

[9] = NCI Yeast Anticancer Drug Screen. Data for the cln2 rad14 strain (AID 165);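 also: 0% = growth equal to vehicle treated cultures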; details: S. cerevisiae cln2 rad14 strain, stronger effect = higher value
Outline: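 Each compound was tested on cln2 rad14 yeast. Inhibition of growth was calculated against vehicle-exposed controls.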

[10] = NCI Yeast Anticancer Drug Screen. Data for the bub3 strain (AID 167); details: S. cerevisiae bub3 mutant strain, stronger effect = higher value
Outline: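 Whole-cell yeast assay. The mutant strain was incubated with compounds, and growth inhibition was determined by comparison with vehicle-treated cells.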

[11] = NCI Yeast Anticancer Drug Screen. Data for the wt2 strain (AID 169);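 also: 0% = growth of vehicle-treated yeast cultures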; details: S. cerevisiae wt2 strain growth inhibition, stronger effect = higher value
Outline: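 Inhibition of yeast growth was determined after compound treatment, normalised to controls receiving only vehicle.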

[12] = NCI Yeast Anticancer Drug Screen. Data for the mlh1 strain (AID 171);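 also: 0% = growth of vehicle-treated control cultures of the same strain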; details: S. cerevisiae mlh1 strain growth inhibition, stronger effect = higher value
Outline: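 Vehicle-normalised growth inhibition of a repair- or checkpoint-altered yeast strain following compound treatment.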

[13] = NCI Yeast Anticancer Drug Screen. Data for the sgs1 strain (AID 173);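 also: 0% = growth of vehicle-only control cultures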; details: S. cerevisiae sgs1 mutant, stronger effect = higher value
Outline: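 Screen format: yeast with repair or checkpoint alterations, compound exposure, growth read relative to vehicle.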

[14] = NCI Yeast Anticancer Drug Screen. Data for the mlh1 rad18 strain (AID 175); details: S. cerevisiae mlh1 rad18 strain growth inhibition, stronger effect = higher value
Outline: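 Vehicle-treated cultures served as the reference for growth inhibition in a yeast strain carrying DNA damage repair alterations exposed to each compound.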

[15] = NCI Yeast Anticancer Drug Screen. Data for the rad18 strain (AID 177); details: S. cerevisiae rad18 mutant growth inhibition, stronger effect = higher value
Outline: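 Test articles were incubated with altered yeast defective in DNA damage repair. Results are given as inhibition of growth versus vehicle.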

[16] = at 5.0 µM (retest, dose inferred, filed as 0.5)
[17] = at 50.0 µM (retest, dose inferred, filed as 5.0)

Work on `CCN(CC)N=Nc1c(C(N)=O)n[nH]c1C` yielded a growth inhibition ([1]; at 1.2 µM) of 0%, a growth inhibition ([1]; at 3.7 µM) of -3% and a growth inhibition ([1]; at 11.0 µM) of 8%. The growth inhibition ([1]; at 33.0 µM) was 47%, the growth inhibition ([1]; at 100.0 µM) was 93% (active) and the growth inhibition ([2]; at 1.2 µM) was -6%. It also gave a growth inhibition ([2]; at 3.7 µM) of -5%, a growth inhibition ([2]; at 11.0 µM) of -7% and a growth inhibition ([2]; at 33.0 µM) of -5%. The growth inhibition ([2]; at 100.0 µM) was 0%, the growth inhibition ([3]; at 1.2 µM) was -2% and the growth inhibition ([3]; at 3.7 µM) was 3%. For the same compound, the growth inhibition ([3]; at 11.0 µM) was 5%, the growth inhibition ([3]; at 33.0 µM) was 31% and the growth inhibition ([3]; at 100.0 µM) was 80% (active). It also gave a growth inhibition ([4]; at 1.2 µM) of -10%, a growth inhibition ([4]; at 3.7 µM) of -8% and a growth inhibition [4, 16] of -138%. It also gave a growth inhibition ([4]; at 11.0 µM) of 9%, a growth inhibition ([4]; at 33.0 µM) of 54% and a growth inhibition [4, 17] of 56%. For the same compound, the growth inhibition ([4]; at 50.0 µM) was 85.3% (active), the growth inhibition ([4]; at 100.0 µM) was 92% (active) and the growth inhibition ([5]; at 1.2 µM) was 2%. It also gave a growth inhibition ([5]; at 3.7 µM) of 1%, a growth inhibition [5, 16] of -46% and a growth inhibition ([5]; at 11.0 µM) of 8%. The growth inhibition ([5]; at 33.0 µM) was 2%, the growth inhibition [5, 17] was -40% and the growth inhibition ([5]; at 50.0 µM) was 15.8%. It also gave a growth inhibition ([5]; at 100.0 µM) of 27%, a growth inhibition ([6]; at 1.2 µM) of -2% and a growth inhibition ([6]; at 3.7 µM) of 1%. For the same compound, the growth inhibition ([6]; at 11.0 µM) was 0%, the growth inhibition ([6]; at 33.0 µM) was 3% and the growth inhibition ([6]; at 100.0 µM) was 23%. The growth inhibition [7, 16] was -62%, the growth inhibition [7, 17] was -35% and the growth inhibition ([7]; at 50.0 µM) was -0.05%. For the same compound, the growth inhibition ([8]; at 1.2 µM) was -5%, the growth inhibition ([8]; at 3.7 µM) was 1% and the growth inhibition ([8]; at 11.0 µM) was 0%. The growth inhibition ([8]; at 33.0 µM) was 0%, the growth inhibition ([8]; at 100.0 µM) was 4% and the growth inhibition [9, 16] was -55%. It also gave a growth inhibition [9, 17] of -63%, a growth inhibition ([9]; at 50.0 µM) of -29.2% and a growth inhibition ([10]; at 1.2 µM) of -15%. It also gave a growth inhibition ([10]; at 3.7 µM) of -12%, a growth inhibition [10, 16] of -65% and a growth inhibition ([10]; at 11.0 µM) of -9%. It also gave a growth inhibition ([10]; at 33.0 µM) of -9%, a growth inhibition [10, 17] of -84% and a growth inhibition ([10]; at 50.0 µM) of -22.8%. It also gave a growth inhibition ([10]; at 100.0 µM) of -2%, a growth inhibition ([11]; at 1.2 µM) of -1% and a growth inhibition ([11]; at 3.7 µM) of 0%. It also gave a growth inhibition ([11]; at 11.0 µM) of -1%, a growth inhibition ([11]; at 33.0 µM) of -1% and a growth inhibition ([11]; at 100.0 µM) of 2%. It also gave a growth inhibition ([12]; at 1.2 µM) of 6%, a growth inhibition ([12]; at 3.7 µM) of -6% and a growth inhibition ([12]; at 11.0 µM) of -5%. For the same compound, the growth inhibition ([12]; at 33.0 µM) was -2%, the growth inhibition ([12]; at 100.0 µM) was -3% and the growth inhibition ([13]; at 1.2 µM) was -1%. The growth inhibition ([13]; at 3.7 µM) was -1%, the growth inhibition ([13]; at 11.0 µM) was -2% and the growth inhibition ([13]; at 33.0 µM) was 9%. The growth inhibition ([13]; at 100.0 µM) was 43%, the growth inhibition [14, 16] was -124% and the growth inhibition [14, 17] was -75%. For the same compound, the growth inhibition ([14]; at 50.0 µM) was 40.4%, the growth inhibition ([15]; at 1.2 µM) was -2% and the growth inhibition ([15]; at 3.7 µM) was 0%. For the same compound, the growth inhibition ([15]; at 11.0 µM) was 6%, the growth inhibition ([15]; at 33.0 µM) was 23% and the growth inhibition ([15]; at 100.0 µM) was 83% (active).

With `Cc1c2cc[n+](CCN3CCCCC3)cc2c(C)c2c1[nH]c1ccc(O)cc12` the growth inhibition ([1]; at 1.2 µM) was 19%, the growth inhibition ([1]; at 3.7 µM) was 44% and the growth inhibition ([1]; at 11.0 µM) was 81% (active). The growth inhibition ([1]; at 33.0 µM) was 93% (active), the growth inhibition ([1]; at 100.0 µM) was 98% (active) and the growth inhibition ([2]; at 1.2 µM) was 2%. The growth inhibition ([2]; at 3.7 µM) was 2%, the growth inhibition ([2]; at 11.0 µM) was 5% and the growth inhibition ([2]; at 33.0 µM) was 6%. For the same compound, the growth inhibition ([2]; at 100.0 µM) was 29%, the growth inhibition ([3]; at 1.2 µM) was 4% and the growth inhibition ([3]; at 3.7 µM) was 16%. The growth inhibition ([3]; at 11.0 µM) was 62%, the growth inhibition ([3]; at 33.0 µM) was 89% (active) and the growth inhibition ([3]; at 100.0 µM) was 96% (active). The growth inhibition ([4]; at 1.2 µM) was 17%, the growth inhibition ([4]; at 3.7 µM) was 47% and the growth inhibition [4, 16] was 36%. For the same compound, the growth inhibition ([4]; at 11.0 µM) was 74% (active), the growth inhibition ([4]; at 33.0 µM) was 91% (active) and the growth inhibition [4, 17] was 97% (active). The growth inhibition ([4]; at 50.0 µM) was 97.8% (active), the growth inhibition ([4]; at 100.0 µM) was 98% (active) and the growth inhibition ([5]; at 1.2 µM) was -2%. It also gave a growth inhibition ([5]; at 3.7 µM) of 3%, a growth inhibition [5, 16] of 25% and a growth inhibition ([5]; at 11.0 µM) of 5%. The growth inhibition ([5]; at 33.0 µM) was 15%, the growth inhibition [5, 17] was 4% and the growth inhibition ([5]; at 50.0 µM) was 57.5%. The growth inhibition ([5]; at 100.0 µM) was 98% (active), the growth inhibition ([6]; at 1.2 µM) was 1% and the growth inhibition ([6]; at 3.7 µM) was 12%. The growth inhibition ([6]; at 11.0 µM) was 1%, the growth inhibition ([6]; at 33.0 µM) was 14% and the growth inhibition ([6]; at 100.0 µM) was 93% (active). The growth inhibition [7, 16] was 2%, the growth inhibition [7, 17] was 38% and the growth inhibition ([7]; at 50.0 µM) was 89.2% (active). For the same compound, the growth inhibition ([8]; at 1.2 µM) was -3%, the growth inhibition ([8]; at 3.7 µM) was -3% and the growth inhibition ([8]; at 11.0 µM) was -3%. For the same compound, the growth inhibition ([8]; at 33.0 µM) was 4%, the growth inhibition ([8]; at 100.0 µM) was 72% (active) and the growth inhibition [9, 16] was 5%. For the same compound, the growth inhibition [9, 17] was 6%, the growth inhibition ([9]; at 50.0 µM) was 30.1% and the growth inhibition ([10]; at 1.2 µM) was -20%. It also gave a growth inhibition ([10]; at 3.7 µM) of 5%, a growth inhibition [10, 16] of 16% and a growth inhibition ([10]; at 11.0 µM) of -4%. For the same compound, the growth inhibition ([10]; at 33.0 µM) was -5%, the growth inhibition [10, 17] was 28% and the growth inhibition ([10]; at 50.0 µM) was 90.5% (active). The growth inhibition ([10]; at 100.0 µM) was 97% (active), the growth inhibition ([11]; at 1.2 µM) was 5% and the growth inhibition ([11]; at 3.7 µM) was 4%. For the same compound, the growth inhibition ([11]; at 11.0 µM) was 5%, the growth inhibition ([11]; at 33.0 µM) was 12% and the growth inhibition ([11]; at 100.0 µM) was 96% (active). It also gave a growth inhibition ([12]; at 1.2 µM) of -5%, a growth inhibition ([12]; at 3.7 µM) of -4% and a growth inhibition ([12]; at 11.0 µM) of 0%. The growth inhibition ([12]; at 33.0 µM) was 8%, the growth inhibition ([12]; at 100.0 µM) was 97% (active) and the growth inhibition ([13]; at 1.2 µM) was -1%. The growth inhibition ([13]; at 3.7 µM) was -2%, the growth inhibition ([13]; at 11.0 µM) was 1% and the growth inhibition ([13]; at 33.0 µM) was 12%. The growth inhibition ([13]; at 100.0 µM) was 94% (active), the growth inhibition [14, 16] was 3% and the growth inhibition [14, 17] was 25%. For the same compound, the growth inhibition ([14]; at 50.0 µM) was 81.8% (active), the growth inhibition ([15]; at 1.2 µM) was -2% and the growth inhibition ([15]; at 3.7 µM) was -5%. For the same compound, the growth inhibition ([15]; at 11.0 µM) was -4%, the growth inhibition ([15]; at 33.0 µM) was -4% and the growth inhibition ([15]; at 100.0 µM) was 41%.
